Measured values: the supplement of paper PMC7393113
“And” between values parts separate entries of the source, which are not always exact repeats. Equal values may be shown once. Where a name gives a salt, the structure may show the parent alone. ± gives the standard deviation of the averaged measurements.

Test system: iBMDM (immortalised mouse bone-marrow-derived macrophages), LPS-stimulated
Assay: mitochondrial superoxide (MitoSOX fluorescence) fold increase over unstimulated control; higher = more LPS-induced mitochondrial ROS (less inhibition)
Conditions: inhibitor concentration: 500 nM, LPS: 100 ng/ml
Summary of the method: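 Mitochondrial superoxide was expressed as fold induction over untreated macrophages. Immortalised mouse bone-marrow-derived macrophages were pretreated with kinase inhibitors (500 nM) for 30 min, loaded with 1 μM MitoSox for 10 min and stimulated with LPS (100 ng/ml). MitoSox fluorescence (excitation 510 nm, emission 580 nm) was read hourly over 4 h, and the three replicates were averaged.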

Compound	mitochondrial superoxide (time after LPS: 1 h)	mitochondrial superoxide (time after LPS: 2 h)	mitochondrial superoxide (time after LPS: 4 h)
C=CC(=O)Nc1cc2c(Nc3ccc(F)c(Cl)c3)ncnc2cc1OCCCN1CCOCC1 [Canertinib (CI-1033)]	1.59 ± 0.093	1.55 ± 0.14	1.87 ± 0.084
C=CC(=O)Nc1cccc(Oc2nc(Nc3ccc(N4CCN(C)CC4)cc3)ncc2Cl)c1	1.54 ± 0.047	1.71 ± 0.056	1.8 ± 0.14
CCc1cc2c(cc1N1CCC(N3CCOCC3)CC1)C(C)(C)c1[nH]c3cc(C#N)ccc3c1C2=O	1.26 ± 0.097	1.4 ± 0.066	1.64 ± 0.12
CN(c1ncccc1CNc1nc(Nc2ccc3c(c2)CC(=O)N3)ncc1C(F)(F)F)S(C)(=O)=O	1.27 and 1.06	1.34 and 1.11	1.63 and 1.11
CC[C@H](Nc1ncnc2[nH]cnc12)c1nc2cccc(F)c2c(=O)n1-c1ccccc1 [CAL-101 (Idelalisib, GS-1101)]	1.34 ± 0.019	1.4 ± 0.06	1.48 ± 0.11
O=C(NCc1cccc(O)c1)Nc1nc(-c2ccncc2)cs1	1.36 ± 0.026	1.44 ± 0.015	1.64 ± 0.017
CNC(=O)CN1CCC(Oc2cc3c(Nc4cccc(Cl)c4F)ncnc3cc2OC)CC1 [AZD8931 (Sapitinib)]	1.12 ± 0.041	1.24 ± 0.048	1.37 ± 0.046
C=CC(=O)Nc1cccc(Nc2nc(Nc3ccc(Oc4ccnc(C(=O)NC)c4)cc3)ncc2F)c1	1.4 ± 0.018	1.49 ± 0.031	1.6 ± 0.023
Cc1nc(NC(=O)N2CCC[C@H]2C(N)=O)sc1-c1ccnc(C(C)(C)C(F)(F)F)c1	1.3 ± 0.032	1.46 ± 0.052	1.7 ± 0.057
COc1cc(Nc2ncc3c(n2)-c2ccc(Cl)cc2C(c2c(F)cccc2OC)=NC3)ccc1C(=O)O [Alisertib (MLN8237)]	1.37 ± 0.058	1.41 ± 0.035	1.46 ± 0.047
COc1cc(Nc2ncc(F)c(Nc3ccc4c(n3)NC(=O)C(C)(C)O4)n2)cc(OC)c1OC [R406 (free base)]	1.23 ± 0.07	1.32 ± 0.041	1.29 ± 0.065
Cc1ccc(-n2nc(C(C)(C)C)cc2NC(=O)Nc2ccc(OCCN3CCOCC3)c3ccccc23)cc1 [BIRB 796 (Doramapimod)]	0.987 ± 0.051	1.11 ± 0.024	1.22 ± 0.032
CNC(=O)c1c(F)cccc1Nc1nc(Nc2cc3c(cc2OC)CCN3C(=O)CN(C)C)nc2[nH]ccc12	1.28 ± 0.057	1.47 ± 0.031	1.64 ± 0.015
CO[C@H]1C[C@@H]2CC[C@@H](C)[C@@](O)(O2)C(=O)C(=O)N2CCCC[C@H]2C(=O)O[C@H]([C@H](C)C[C@@H]2CC[C@@H](OCCO)[C@H](OC)C2)CC(=O)[C@H](C)/C=C(\C)[C@@H](O)[C@@H](OC)C(=O)[C@H](C)C[C@H](C)/C=C/C=C/C=C/1C [Everolimus (RAD001)]	1.37 ± 0.055	1.42 ± 0.028	1.5 ± 0.06
COc1cc2c(Nc3ccc(NC(=O)c4ccccc4)cc3)ncnc2cc1OCCCN1CCOCC1	1.34 ± 0.06	1.44 ± 0.069	1.52 ± 0.037
O=C(Nc1c[nH]nc1-c1nc2ccc(CN3CCOCC3)cc2[nH]1)NC1CC1	1.34 ± 0.02	1.42 ± 0.033	1.51 ± 0.036
CC(C)(C#N)c1ccc(N2C(=O)OCc3cnc4ccc(-c5cnc6ccccc6c5)cc4c32)cc1	1.4 ± 0.039	1.48 ± 0.056	1.676 ± 0.013
CC[C@@H]1C(=O)N(C)c2cnc(Nc3ccc(C(=O)NC4CCN(C)CC4)cc3OC)nc2N1C1CCCC1	1.14 ± 0.063	1.19 ± 0.038	1.39 ± 0.028
Cc1ccc2nc(NCCN)c3ncc(C)n3c2c1	1.43 ± 0.036	1.48 ± 0.027	1.63 ± 0.047
CO[C@H]1C[C@@H]2CC[C@@H](C)[C@@](O)(O2)C(=O)C(=O)N2CCCC[C@H]2C(=O)O[C@H]([C@H](C)C[C@@H]2CC[C@@H](OC(=O)C(C)(CO)CO)[C@H](OC)C2)CC(=O)[C@H](C)/C=C(\C)[C@@H](O)[C@@H](OC)C(=O)[C@H](C)C[C@H](C)/C=C/C=C/C=C/1C	1.55 ± 0.051	1.65 ± 0.098	1.75 ± 0.089
Cc1ccc(NC(=O)c2ccc(CN3CCN(C)CC3)cc2)cc1Nc1nccc(-c2cccnc2)n1 [Imatinib (STI571)]	1.28 ± 0.061	1.39 ± 0.18	1.49 ± 0.12
Nc1cccc(-c2cc3c(Oc4cccc(O)c4)ncnc3[nH]2)c1	1.06 ± 0.059	1.17 ± 0.022	1.25 ± 0.03

Compound	mitochondrial superoxide (time after LPS: 1 h)	mitochondrial superoxide (time after LPS: 2 h)	mitochondrial superoxide (time after LPS: 4 h)
COc1cc2/c(=N/c3ccc(Br)cc3F)nc[nH]c2cc1OCC1CCN(C)CC1 [Vandetanib (ZD6474)]	1.57 ± 0.036	1.63 ± 0.054	1.7 ± 0.077
CCS(=O)(=O)Nc1ccc2[nH]c(O)c(C(=Nc3ccc(CN4CCCCC4)cc3)c3ccccc3)c2c1 [Hesperadin]	1.1 ± 0.02	1.13 ± 0.031	1.28 ± 0.046
CC(C)n1nc(-c2cc3cc(O)ccc3[nH]2)c2c(N)ncnc21	1.03 ± 0.088	1.15 ± 0.12	1.28 ± 0.063
Clc1ccc(Nc2nnc(Cc3ccncc3)c3ccccc23)cc1 [Vatalanib (PTK787) 2HCl]	1.42 ± 0.075	1.5 ± 0.09	1.53 ± 0.057
COc1ccc(-c2cc3c(C)nc(N)nc3n([C@H]3CC[C@H](OCCO)CC3)c2=O)cn1	1.37 ± 0.058	1.53 ± 0.056	1.74 ± 0.049
COc1ncc(-c2ccc3nccc(-c4ccnnc4)c3c2)cc1NS(=O)(=O)c1ccc(F)cc1F	1.28 ± 0.049	1.42 ± 0.033	1.52 ± 0.077
COCCOc1ccc2c(c1)ncn2-c1ccc2cccc(N3CCC(N)CC3)c2n1	1.15 ± 0.048	1.19 ± 0.035	1.3 ± 0.038
NC(=O)c1ccc(N(C(N)=O)c2c(F)cccc2F)nc1-c1ccc(F)cc1F	1.2 ± 0.026	1.27 ± 0.087	1.327 ± 0.0024
CCS(=O)(=O)c1cccc(-c2cc(C(=O)NC3CCN(C)CC3)c(C)c3[nH]c4ncc(C)cc4c23)c1	1.31 ± 0.05	1.48 ± 0.079	1.64 ± 0.098
C[C@@H]1CCN(C(=O)CC#N)C[C@@H]1N(C)c1ncnc2[nH]ccc12	1.12 and 1.28	1.21 and 1.4	1.3 and 1.58
CNC(=O)c1ccccc1Nc1nc(Nc2ccc(N3CCOCC3)cc2OC)ncc1Cl	1.12 ± 0.084	1.11 ± 0.056	1.23 ± 0.081
O=c1cc(N2CCOCC2)oc2c(-c3ccccc3)cccc12	1.36 ± 0.075	1.41 ± 0.086	1.52 ± 0.035
COc1cc2ncnc(Nc3cccc(Cl)c3)c2cc1OC [AG-1478 (Tyrphostin AG-1478)]	1.11 ± 0.082	1.54 ± 0.039	1.65 ± 0.057
CC(C)NC[C@@H](C(=O)N1CCN(c2ncnc3c2[C@H](C)C[C@H]3O)CC1)c1ccc(Cl)cc1	1.25 ± 0.045	1.49 ± 0.11	1.7 ± 0.094
CCCNC(=O)Nc1ccc(Oc2ncnc3cc(OC)c(OC)cc23)cc1Cl	1.15 ± 0.055	1.21 ± 0.066	1.22 ± 0.024
COc1cc(N2CCC(N3CCN(C)CC3)CC2)ccc1Nc1ncc(Cl)c(Nc2ccccc2S(=O)(=O)C(C)C)n1	1.24 ± 0.068	1.3 ± 0.019	1.47 ± 0.04
CCN1CCN(c2ccc(Nc3cc(N(C)C(=O)Nc4c(Cl)c(OC)cc(OC)c4Cl)ncn3)cc2)CC1	1.2 ± 0.021	1.24 ± 0.035	1.35 ± 0.06
O=C1NC(=O)/C(=C/c2ccc3c(c2)OC(F)(F)O3)S1	1.26 ± 0.032	1.4 ± 0.033	1.51 ± 0.068
COc1ccc2c(Oc3ccc(NC(=O)c4c(C)n(CC(C)(C)O)n(-c5ccccc5)c4=O)nc3)ccnc2c1	1.09 ± 0.031	1.2 ± 0.034	1.391 ± 0.0084
CC1=C(C(=O)Nc2cc3cn[nH]c3cc2F)C(c2ccc(C(F)(F)F)cc2)CC(=O)N1 (configuration not stated)	1.23 ± 0.085	1.26 ± 0.033	1.35 ± 0.057
CN(C)Cc1cccc(N=C(c2ccccc2)c2c(O)[nH]c3cc(C(N)=O)ccc23)c1	1.15 ± 0.031	1.15 ± 0.052	1.26 ± 0.07
O=Nc1c(-c2c(O)[nH]c3cc(Br)ccc23)[nH]c2ccccc12	1.3 ± 0.081	1.43 ± 0.041	1.64 ± 0.067

Compound	mitochondrial superoxide (time after LPS: 1 h)	mitochondrial superoxide (time after LPS: 2 h)	mitochondrial superoxide (time after LPS: 4 h)
O=C(NCCCNc1nc(Nc2cccc(NC(=O)N3CCCC3)c2)ncc1I)c1cccs1	1.14 ± 0.041	1.18 ± 0.036	1.13 ± 0.051
Cc1cnc(Nc2ccc(N3CCN(C)CC3)cc2)nc1Nc1cccc(S(=O)(=O)NC(C)(C)C)c1	1.36 ± 0.025	1.51 ± 0.04	1.65 ± 0.027
NC(=O)c1cccc(-c2cc(Nc3ccc(OC(F)(F)F)cc3)ncn2)c1	1.14 ± 0.054	1.11 ± 0.054	1.21 ± 0.082
COc1cc2c(Oc3ccc4[nH]c(C)cc4c3F)ncnc2cc1OCCCN1CCCC1 [Cediranib (AZD2171)]	1.65 ± 0.088	1.65 ± 0.079	1.78 ± 0.081
CC1(C)CNc2cc(NC(=O)c3cccnc3NCc3ccncc3)ccc21 [Motesanib Diphosphate (AMG-706)]	1.55 ± 0.066	1.63 ± 0.12	1.71 ± 0.053
Cc1nc(NC(=O)N2CCC[C@H]2C(N)=O)sc1-c1csc(C(C)(C)C)n1	1.31 ± 0.053	1.43 ± 0.015	1.64 ± 0.053
Cc1cnc(NC(=O)Nc2cc(Br)c(C)cc2OC[C@@H]2CNCCO2)cn1	1.116 ± 0.011	1.262 ± 0.0098	1.55 ± 0.052
Cc1cc(Nc2cc(CN3CCOCC3)c3nc(C)c(Cc4ccc(Cl)cc4F)n3n2)n[nH]1	1.16 ± 0.062	1.23 ± 0.048	1.38 ± 0.035
CC(C)(C)c1cc(/C=C(\C#N)C(N)=S)cc(C(C)(C)C)c1O [Tyrphostin AG 879]	1.37 ± 0.06	1.42 ± 0.037	1.61 ± 0.037
Fc1cc(-c2cccc3ncc(-c4cnn(C5CCNCC5)c4)nc23)cc(F)c1CN1CCOCC1	1.15 ± 0.05	1.45 ± 0.13	1.69 ± 0.04
CCN(CC)CCCC(C)Nc1nc(C)cc(Nc2ccc3nc(C)cc(N)c3c2)n1 (configuration not stated)	1.35 ± 0.041	1.53 ± 0.051	1.65 ± 0.15
COc1cc(CCc2cc(NC(=O)c3ccc(N4CC(C)NC(C)C4)cc3)n[nH]2)cc(OC)c1 (configuration not stated)	1.26 ± 0.04	1.42 ± 0.032	1.53 ± 0.092
N#Cc1c(O)c2c(-c3ccc(-c4ccccc4O)cc3)csc2[nH]c1=O	1.3 ± 0.051	1.43 ± 0.023	1.52 ± 0.034
CCc1cccc(CC)c1NC(=O)N1Cc2[nH]nc(NC(=O)c3ccc(N4CCN(C)CC4)cc3)c2C1	1.09 ± 0.027	1.24 ± 0.015	1.34 ± 0.099
CCNC(=O)Nc1ccc(-c2nc3c(c(N4CCOC[C@@H]4C)n2)CCN(C2COC2)C3)cc1	1.42 ± 0.045	1.6 ± 0.039	1.68 ± 0.062
CCCCCCCCc1ccc(CCC(N)(CO)CO)cc1 [Fingolimod (FTY720) HCl]	1.15 ± 0.043	1.19 ± 0.071	1.31 ± 0.038
NC(=O)Nc1sc(-c2ccc(F)cc2)cc1C(N)=O	1.15 ± 0.055	1.2 ± 0.045	1.33 ± 0.06
CCc1ccc(/C=C2/SC(=S)NC2=O)cc1	1.137 ± 0.0067	1.22 ± 0.042	1.36 ± 0.0082
Cc1cc(F)c(Nc2ncnc3cc(OCc4ccccc4)ccc23)cc1O	1.17 ± 0.075	1.11 ± 0.018	1.2 ± 0.016
CNCc1ccc(-c2cc(-c3nc(-c4ccc(S(=O)(=O)C(C)C)cc4)cnc3N)on2)cc1	1.12 ± 0.068	1.24 ± 0.057	1.26 ± 0.018
